{"source": "ChEMBL document CHEMBL1201862", "about": "“PubChem BioAssay data set” (2004)", "note": "Among all 400,000 compounds or so, about 2,100 (0.53%) were called active. Roughly 14% stayed inconclusive and do not appear here. The sample holds actives, similar compounds and a random draw of the others, so the mix is not that of the screen. How the calls were made is not given here."}
{"biological_target": "Ataxin-2 (Homo sapiens) (UniProt Q99700)", "sequence (Q99700 whole entry)": "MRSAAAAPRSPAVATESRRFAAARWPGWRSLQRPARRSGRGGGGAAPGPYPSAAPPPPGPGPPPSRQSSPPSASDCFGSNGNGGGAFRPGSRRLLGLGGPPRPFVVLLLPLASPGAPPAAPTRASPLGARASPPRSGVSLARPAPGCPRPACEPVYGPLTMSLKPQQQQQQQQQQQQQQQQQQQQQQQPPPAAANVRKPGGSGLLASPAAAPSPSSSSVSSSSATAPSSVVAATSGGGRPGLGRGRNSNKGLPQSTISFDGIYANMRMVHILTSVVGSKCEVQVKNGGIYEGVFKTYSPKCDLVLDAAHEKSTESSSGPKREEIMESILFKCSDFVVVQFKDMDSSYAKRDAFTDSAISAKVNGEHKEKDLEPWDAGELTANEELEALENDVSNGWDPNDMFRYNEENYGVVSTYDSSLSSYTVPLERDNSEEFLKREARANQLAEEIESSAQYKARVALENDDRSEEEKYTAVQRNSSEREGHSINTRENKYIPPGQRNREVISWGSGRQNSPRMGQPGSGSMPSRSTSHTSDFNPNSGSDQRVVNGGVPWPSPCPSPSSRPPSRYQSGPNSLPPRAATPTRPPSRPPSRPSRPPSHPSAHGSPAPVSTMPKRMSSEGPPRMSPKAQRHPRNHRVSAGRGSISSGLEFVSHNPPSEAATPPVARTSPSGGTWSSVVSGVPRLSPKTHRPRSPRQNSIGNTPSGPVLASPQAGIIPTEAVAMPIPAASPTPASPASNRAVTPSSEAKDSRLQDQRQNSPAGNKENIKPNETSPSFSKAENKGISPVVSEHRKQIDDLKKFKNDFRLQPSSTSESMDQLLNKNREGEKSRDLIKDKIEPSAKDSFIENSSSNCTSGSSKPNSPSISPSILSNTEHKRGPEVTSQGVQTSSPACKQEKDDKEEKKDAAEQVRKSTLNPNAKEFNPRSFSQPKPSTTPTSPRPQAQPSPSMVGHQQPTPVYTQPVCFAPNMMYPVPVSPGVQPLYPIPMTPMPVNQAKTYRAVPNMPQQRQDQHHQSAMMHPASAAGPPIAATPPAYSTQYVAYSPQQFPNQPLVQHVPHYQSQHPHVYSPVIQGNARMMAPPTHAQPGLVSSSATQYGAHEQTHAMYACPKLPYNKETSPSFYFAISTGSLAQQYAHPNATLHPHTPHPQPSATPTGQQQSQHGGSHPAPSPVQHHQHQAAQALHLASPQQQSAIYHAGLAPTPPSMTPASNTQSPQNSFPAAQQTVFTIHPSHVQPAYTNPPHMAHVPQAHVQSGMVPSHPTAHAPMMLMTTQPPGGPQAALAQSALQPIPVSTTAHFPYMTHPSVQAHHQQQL", "assay": "qHTS for Inhibitors of ATXN expression.", "assay_type": "functional"}
{"smiles": "COc1ccccc1NC(=O)c1sc2nc(-c3ccco3)ccc2c1N", "Potency": "inactive"}
{"smiles": "Nc1ccc(-c2c3ccccc3nc3ccccc23)cc1", "Potency": "inactive"}
{"smiles": "CNc1ccc(Br)cc(C(=O)/C=C/c2cc(OC)ccc2OC)c1=O", "Potency": "39.8 µM (active)"}
{"smiles": "CC(C)CC(=O)NC(=S)Nc1nc(-c2ccc(Cl)cc2)cs1", "Potency": "inactive"}
{"smiles": "CC(C)(C)CC(C)(C)NC1=Nc2cc(Cl)c(Cl)cc2NC12C[C@H]1CCC(=O)N3CC[C@@H](C2)[C@@H]13", "note": "(some centres undefined)", "Potency": "31.6 µM (active)"}
{"smiles": "CCOCCCn1/c(=N/C(C)=O)c(C#N)cc2c(=O)n3ccccc3nc21", "Potency": "inactive"}
{"smiles": "CCOC(=O)c1nnn(-c2ccc([N+](=O)[O-])cc2)c1C", "Potency": "inactive"}
{"smiles": "CCOCCCn1c(=N)c(C(=O)NCc2ccco2)cc2c(=O)n3ccccc3nc21", "Potency": "inactive"}
{"smiles": "N#CCCN(Cc1ccccc1)C(C(=O)NC1CCCCC1)c1cc2ccccc2o1", "note": "(centres undefined)", "Potency": "39.8 µM (active)"}
{"smiles": "CCc1cc(C(=O)c2ccc(C)cc2)c(NC(=O)CCl)s1", "Potency": "31.6 µM (active)"}
{"smiles": "Cn1c2ccccc2c2nnc(NN)nc21", "Potency": "inactive"}
{"smiles": "O=C(Nc1c(C(=O)c2ccc(F)cc2)oc2ccccc12)c1cc(-c2ccccc2)on1", "Potency": "inactive"}
{"smiles": "Cc1ccc(SCc2nn(C)c(Cl)c2C=O)cc1", "Potency": "inactive"}
{"smiles": "CC(C)C[C@H]1CN([C@@H](CC(C)C)CN2CCC[C@H]2CN2C(=O)C(=O)NC[C@@H]2Cc2ccc(O)cc2)C(=O)C(=O)N1CC1CCCCCC1", "Potency": "35.5 µM (active)"}
{"smiles": "COc1ccc(Oc2ccc(/C=C/C(=O)c3cccc(OC)c3)cc2[N+](=O)[O-])cc1", "Potency": "39.8 µM (active)"}
{"smiles": "Cc1ccc(Cl)c(OCCCCN(C)Cc2ccccc2)c1", "Potency": "28.2 µM (active)"}
{"smiles": "CCOc1cc(C2c3c(-c4ccc(Br)cc4)n[nH]c3C(=O)N2c2ccc(Cl)cc2)ccc1O", "note": "(centres undefined)", "Potency": "28.2 µM (active)"}
{"smiles": "O=C(Nc1ccc(F)cc1)c1ccc2nc(O)c(O)nc2c1", "Potency": "inactive"}
{"smiles": "OC[C@@H]1[C@@H](c2ccc(F)cc2)C(c2cccc(Cl)c2)=NN1c1ccccc1", "Potency": "inactive"}
{"smiles": "CC(C)(C)NC(=O)C(c1cccnc1)N(C(=O)c1csnn1)c1ccccc1", "note": "(centres undefined)", "Potency": "inactive"}
{"smiles": "Cc1ccc(NC(=O)c2[nH]cnc2C(=O)NCCCCCNC(=O)OC(C)(C)C)cc1", "Potency": "39.8 µM (active)"}
{"smiles": "CCC1CCCCN1CCCNC(=O)c1[nH]c2ccccc2c1Sc1ccc(Cl)cc1", "note": "(centres undefined)", "Potency": "39.8 µM (active)"}
{"smiles": "COC(=O)[C@@]1(Cc2ccc(F)cc2)[C@H]2c3cc(C(=O)N4CCCC4)n(Cc4ccccc4)c3C[C@H]2CN1C(=O)c1ccccc1", "Potency": "25.1 µM (active)"}
{"smiles": "CCOC(=O)c1ccc(N2C(=O)C=CC2=O)cc1", "Potency": "39.8 µM (active)"}
{"smiles": "COc1ccc(C(=O)Nc2cccc(/C=C/c3nc(O)c4ccccc4n3)c2)cc1", "Potency": "25.1 µM (active)"}
{"smiles": "O=C1/C(=C/NCc2ccccn2)c2ccccc2C(=O)N1c1ccccc1", "Potency": "inactive"}
{"smiles": "O=C(CN1C(=O)c2cccc3cccc1c23)Nc1ccccc1", "Potency": "inactive"}
{"smiles": "Cc1cccc(CNC(=O)CCCn2nc(C)c3c(C)n(-c4ccccc4)nc3c2=O)c1", "Potency": "inactive"}
{"smiles": "CCN1C(=O)/C(=C2/Sc3ccccc3N2CC)S/C1=N\\c1nc[nH]n1", "Potency": "inactive"}
{"smiles": "N#Cc1cc([N+](=O)[O-])c(-n2nnc3ccccc32)c([N+](=O)[O-])c1", "Potency": "22.4 µM (active)"}
{"smiles": "CNC(=O)CSc1nc2ccccc2c(=O)n1C1CCCCC1", "Potency": "inactive"}
{"smiles": "CCOC(=O)c1cnc(-c2ccccc2O)nc1Cl", "Potency": "inactive"}
{"smiles": "COc1cccc(/C=C/c2nc(C#N)c(N3CCC(C(N)=O)CC3)o2)c1", "Potency": "inactive"}
{"smiles": "Cc1ccc2c(c1)OC(c1ccc3c(c1)OCCO3)CC2=O", "note": "(centres undefined)", "Potency": "inactive"}
{"smiles": "COC(=O)[C@]12CCCCC=C1N(CCC1=CCCCC1)C(=O)[C@H](CC(=O)N1CCN(C(=O)c3ccco3)CC1)C2", "Potency": "22.4 µM (active)"}
{"smiles": "CCN1CCN(Cc2c(O)ccc3c2O/C(=C\\c2ccc(C)cc2)C3=O)CC1", "Potency": "inactive"}
{"smiles": "COc1ccc(NC(=O)c2oc3ccccc3c2NC(=O)COc2ccccc2OC)c(OC)c1", "Potency": "35.5 µM (active)"}
{"smiles": "CCc1ccc(OCC(O)CN2CCC(CN3C(=O)c4cccc5cccc(c45)C3=O)CC2)cc1", "note": "(centres undefined)", "Potency": "39.8 µM (active)"}
{"smiles": "Oc1ccc(/C=C/c2ccnc3ccccc23)cc1", "Potency": "inactive"}
{"smiles": "CCOc1ccccc1N(C)C(=O)c1cc2c(=O)n(CC)c3ccccc3c2s1", "Potency": "39.8 µM (active)"}
{"smiles": "CCC(C)n1c(=N)c(C(=O)NC2CCCCC2)cc2c(=O)n3ccccc3nc21", "note": "(centres undefined)", "Potency": "inactive"}
{"smiles": "Cc1ccc(S(=O)(=O)Nc2ccc3c(c2)CC(=O)N([C@H](C)CO)C[C@H](C)[C@H](CN(C)Cc2ccc4c(c2)OCO4)O3)cc1", "Potency": "35.5 µM (active)"}
{"smiles": "COc1cccc(CNCCc2c[nH]c3ccccc23)c1OCc1ccccc1F", "Potency": "28.2 µM (active)"}
{"smiles": "CCCc1nnc(SCC(=O)Nc2cccc(Cl)c2Cl)o1", "Potency": "inactive"}
{"smiles": "CC1=C(C(=O)NCCCOC(C)C)C2(CCC(C)CC2)OC1=O", "note": "(centres undefined)", "Potency": "inactive"}
{"smiles": "CCN(CC)c1ccc2cc(C(N)=O)c(=O)oc2c1", "Potency": "inactive"}
{"smiles": "CC1(C)CNc2cc([N+](=O)[O-])ccc2S1", "Potency": "inactive"}
{"smiles": "Cc1ccc(CN2C(=O)C(C)Oc3ccccc32)cc1", "note": "(centres undefined)", "Potency": "inactive"}
{"smiles": "COc1ccc(CN(C)C(C)C(=O)N(C)CC(=O)Nc2ccc(C)cc2)cc1F", "note": "(centres undefined)", "Potency": "inactive"}
{"smiles": "N=c1oc2cc(O)ccc2cc1C(=O)Nc1ccc(Br)cc1", "Potency": "inactive"}
{"smiles": "CCOC(=O)c1cc2c(=O)n3ccccc3nc2n(CC2CCCO2)/c1=N\\C(=O)c1ccccc1OCC", "note": "(centres undefined)", "Potency": "inactive"}
{"smiles": "O=C(c1cc2cc(Cl)ccc2[nH]1)N1CCc2ccccc2C1", "Potency": "inactive"}
{"smiles": "COc1ccc(CCN2C(=O)CC(C(N)=O)S/C2=N\\c2ccccc2)cc1", "note": "(centres undefined)", "Potency": "inactive"}
{"smiles": "CCN(CC)c1ccc(/C=N/NC(=S)NCc2ccc(OC)cc2)cc1", "Potency": "inactive"}
{"smiles": "COc1ccc(-c2cc3ccc(O)c(CN4CCOCC4)c3oc2=O)cc1OC", "Potency": "inactive"}
{"smiles": "CC1=CC2=NC(=O)/C(=C/c3coc4ccccc4c3=O)C(=N)N2O1", "Potency": "inactive"}
{"smiles": "O=c1c2ccccc2sn1-c1ccc(Cl)cc1Cl", "Potency": "35.5 µM (active)"}
{"smiles": "Cc1cccc2c(C(=O)O)c3cccc(C)c3nc12", "Potency": "inactive"}
{"smiles": "CC1=C(C(=O)N2CCCCCC2)CC(CC(=O)NCCCCc2ccccc2)C(=O)N1Cc1ccccc1", "note": "(centres undefined)", "Potency": "35.5 µM (active)"}
